# Measured values: PubChem BioAssay (EPA / NIEHS)
# Results filed as inconclusive are left out. The source made the active and inactive calls. Rule for the calls, unless noted: active = hit-call score of the fitted dose curve at least 0.9, where 1 is the maximum; inactive = score below 0.9.
# How the values were obtained:
# [1] = read-out: Nuclear factor erythroid 2-related factor 2 (Homo sapiens) (UniProt Q16236); experiment: LTEA_HepaRG_NFE2L2: Life Technologies and Expression Analysis (LTEA) Assay for Nuclear factor erythroid 2-related factor 2 (NFE2L2) Transcription Factor using HepaRG (AID 2283527); conditions: mRNA level, 48 h; actives raise or lower the signal;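 for outcome: TaqMan qRT-PCR transcript level normalised to ACTB GAPDH and POLR2A housekeeping genes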
# Summary of the method: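 Differentiated human HepaRG cells, serum-free induction medium, exposed 48 h in duplicate to eight half-log concentrations up to 100 uM in 0.5% DMSO. NFE2L2 mRNA by Fluidigm TaqMan qRT-PCR, normalised to ACTB, GAPDH, POLR2A; bidirectional change versus DMSO.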
# [2] = read-out: succinate dehydrogenase complex iron sulfur subunit B (SDHB), SDHB (gene 6390); experiment: LTEA_HepaRG_SDHB: Life Technologies and Expression Analysis (LTEA) Assay for succinate dehydrogenase complex iron sulfur subunit B (SDHB) using HepaRG (AID 2283528); conditions: mRNA level, 48 h; actives raise or lower the signal
# Summary of the method: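 Readout is SDHB transcript level by qRT-PCR, normalised to three housekeeping genes and fitted bidirectionally against 0.5% DMSO vehicle. Human HepaRG cells were treated for 48 h at up to 100 uM.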
# [3] = read-out: Signal transducer and activator of transcription 3 (Homo sapiens) (UniProt P40763); experiment: LTEA_HepaRG_STAT3: Life Technologies and Expression Analysis (LTEA) Assay for Signal transducer and activator of transcription (STAT3) using HepaRG (AID 2283529); conditions: mRNA level, 48 h; actives raise or lower the signal
# Summary of the method: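 Differentiated HepaRG cells, serum-free induction medium, dosed 48 h in duplicate, 8 half-log concentrations from 100 uM in 0.5% DMSO. STAT3 mRNA by qRT-PCR, normalised to ACTB, GAPDH, POLR2A; bidirectional fit versus DMSO.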
# [4] = read-out: solute carrier (SLCO1B1), SLCO1B1 (gene 10599); experiment: LTEA_HepaRG_SLCO1B1: Life Technologies and Expression Analysis (LTEA) Assay for solute carrier (SLCO1B1) using HepaRG (AID 2283530); conditions: mRNA level, 48 h; actives raise or lower the signal
# Summary of the method: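 Gain or loss of SLCO1B1 mRNA is fitted against the 0.5% DMSO vehicle in human HepaRG liver cells treated 48 h at up to 100 uM in half-log steps. Expression comes from qRT-PCR normalized to endogenous controls.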
# [5] = read-out: sulfotransferase 2A1 (SULT2A1), SULT2A1 (gene 6822); experiment: LTEA_HepaRG_SULT2A1: Life Technologies and Expression Analysis (LTEA) Assay for sulfotransferase 2A1 (SULT2A1) using HepaRG (AID 2283531); conditions: mRNA level, 48 h; actives raise or lower the signal
# Summary of the method: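 Cells were plated and cultured 48 h, switched to serum-free induction medium, then dosed in duplicate for 48 h (8 concentrations, max 100 uM). RNA was isolated and SULT2A1 expression measured by qRT-PCR; gain or loss of signal fitted relative to DMSO.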
# [6] = read-out: Transforming Growth Factor (TGFA), TGFA (gene 7039); experiment: LTEA_HepaRG_TGFA: Life Technologies and Expression Analysis (LTEA) Assay for Transforming Growth Factor (TGFA) using HepaRG (AID 2283532); conditions: mRNA level, 48 h; actives raise or lower the signal
# Summary of the method: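 Differentiated HepaRG cells exposed 48 hours in serum-free induction medium, 0.5% DMSO vehicle, 8-point half-log series from 100 uM, in duplicate. TGFA mRNA by TaqMan qRT-PCR, normalised to ACTB, GAPDH, POLR2A; bidirectional fit versus DMSO.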
# [7] = read-out: Transforming Growth Factor (TGFB1), TGFB1 (gene 7040); experiment: LTEA_HepaRG_TGFB1: Life Technologies and Expression Analysis (LTEA) Assay for Transforming Growth Factor (TGFB1) Transporter using HepaRG (AID 2283533); conditions: mRNA level, 48 h; actives raise or lower the signal
# Summary of the method: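 Expression change of TGFB1 in human HepaRG cells is measured after a 48 h chemical exposure, up to 100 uM in 0.5% DMSO vehicle. Curves are fitted in both directions relative to the DMSO baseline.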
# TIMP1, TIMP1 (gene 7076) = experiment: LTEA_HepaRG_TIMP1: Life Technologies and Expression Analysis (LTEA) Assay for TIMP1 using HepaRG (AID 2283534); conditions: mRNA level, 48 h; actives raise or lower the signal;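 note: TaqMan qRT-PCR signal normalized to ACTB GAPDH and POLR2A housekeeping genes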
# Summary of the method: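 We dosed human liver HepaRG cultures for 48 hours with up to 100 uM test chemical and measured TIMP1 expression by qRT-PCR. Activity in either direction is fitted relative to the 0.5% DMSO vehicle.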
# [8] = read-out: Tumor necrosis factor receptor 1 (TNFRSF1A), TNFRSF1A (gene 7132); experiment: LTEA_HepaRG_TNFRSF1A: Life Technologies and Expression Analysis (LTEA) Assay for Tumor necrosis factor receptor 1 (TNFRSF1A) using HepaRG (AID 2283535); conditions: mRNA level, 48 h; actives raise or lower the signal
# Summary of the method: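 Expression of TNFRSF1A in human HepaRG liver cells was measured by qRT-PCR 48 h after chemical dosing (maximum 100 uM). Bidirectional curve fitting used 0.5% DMSO as baseline.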
# [9] = read-out: Thyroid Hormone Responsive (THRSP), THRSP (gene 7069); experiment: LTEA_HepaRG_THRSP: Life Technologies and Expression Analysis (LTEA) Assay for Thyroid Hormone Responsive (THRSP) using HepaRG (AID 2283536); conditions: mRNA level, 48 h; actives raise or lower the signal
# Summary of the method: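 Differentiated HepaRG cells treated 48 h in serum-free induction medium with 8 half-log concentrations up to 100 uM (0.5% DMSO), duplicates. THRSP mRNA by TaqMan qRT-PCR normalised to ACTB, GAPDH, POLR2A; bidirectional fit versus DMSO.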
# [10] = read-out: Cellular tumor antigen p53 (Homo sapiens) (UniProt P04637); experiment: LTEA_HepaRG_TP53: Life Technologies and Expression Analysis (LTEA) Assay for Tumor Protein P53 (TP53) using HepaRG (AID 2283537); conditions: mRNA level, 48 h; actives raise or lower the signal
# Summary of the method: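 Read-out is TP53 transcript level by microfluidic qRT-PCR, normalised to three housekeeping genes and fitted bidirectionally against DMSO. Human HepaRG cells received compounds for 48 h, highest concentration 100 uM.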
# [11] = read-out: UDP glucuronosyltransferase (UGT1A1), UGT1A1 (gene 54658); experiment: LTEA_HepaRG_UGT1A1: Life Technologies and Expression Analysis (LTEA) Assay for UDP glucuronosyltransferase (UGT1A1) using HepaRG (AID 2283538); conditions: mRNA level, 48 h; actives raise or lower the signal
# Summary of the method: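 Readout is UGT1A1 transcript level by qRT-PCR, normalized to three housekeeping genes, after 48 h chemical treatment of HepaRG cells. Concentrations ran from 100 uM down in half-log steps with 0.5% DMSO, and gain or loss relative to DMSO was fitted.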
# [12] = read-out: UDP glucuronosyltransferase (UGT1A6), UGT1A6 (gene 54578); experiment: LTEA_HepaRG_UGT1A6: Life Technologies and Expression Analysis (LTEA) Assay for UDP glucuronosyltransferase (UGT1A6) using HepaRG (AID 2283539); conditions: mRNA level, 48 h; actives raise or lower the signal
# Summary of the method: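 Endpoint is UGT1A6 transcript induction or loss in a human liver cell line, quantified by TaqMan qRT-PCR 48 h after dosing. Concentrations ran from 100 uM downward in half-log steps in 0.5% DMSO; activity was fitted in both directions versus vehicle.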
# [13] = read-out: X-box binding protein 1 (XBP1), XBP1 (gene 7494); experiment: LTEA_HepaRG_XBP1: Life Technologies and Expression Analysis (LTEA) Assay for X-box binding protein 1 (XBP1) using HepaRG (AID 2283540); conditions: mRNA level, 48 h; actives raise or lower the signal
# Summary of the method: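 Human HepaRG monolayers receive test chemical for 48 h across an eight-point half-log series starting at 100 uM. XBP1 mRNA gain or loss is scored against DMSO by qRT-PCR.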
# [14] = TOX21_p53_BLA_p2_viability: Viability Assessment in the Tox21 HCT-116 p53 Agonism Beta-lactamase Assay, Phase 2 (AID 2283591; active = hit-call score of the fitted dose curve at least 0.9, where 1 is the maximum;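 note: compound exposure lasted 16 h at 37 °C; actives lower the ATP signal meaning cytotoxicity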)
# Summary of the method: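 HCT116 p53-bla cells, 4000/well, dosed after 5 h plating (217-fold dilution of DMSO stocks) and incubated 16 h at 37C. Viability taken as cellular ATP by CellTiter-Glo luminescence after 30 min RT; signal loss marks cytotoxicity.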
# [15] = TOX21_p53_BLA_p3_viability: Viability Assessment in the Tox21 HCT-116 p53 Agonism Beta-lactamase Assay, Phase 3 (AID 2283593; active = hit-call score of the fitted dose curve at least 0.9, where 1 is the maximum;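 note: cells exposed to compound for 16 h before reading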)
# Summary of the method: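 HCT116 cells, 4000/well, dosed 5 h after plating by pin transfer (217-fold dilution from DMSO stock) and incubated 16 h at 37C, 5% CO2. Viability read as ATP luminescence with CellTiter-Glo after 30 min at room temperature.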
# [16] = ATG_XTT_Cytotoxicity: Cytotoxicity Assessment in the Attagene TRANS-FACTORIAL HepG2 Assay (AID 2283584; active = hit-call score of the fitted dose curve at least 0.9, where 1 is the maximum)
# Summary of the method: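 Transfect HepG2 with GAL4-UAS reporter units, dose compound, incubate 24 h, then measure viable cell number by XTT. Fit concentration response against DMSO baseline.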
# [17] = biological target: Cellular tumor antigen p53 (Homo sapiens) (UniProt P04637); experiment: TOX21_p53_BLA_p2_ratio: Tox21 HCT-116 p53 Agonism Beta-lactamase Assay, Ratio, Phase 2 (AID 2283592; active = hit-call score of the fitted dose curve at least 0.9, where 1 is the maximum)
# Summary of the method: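 An inducible beta-lactamase reporter in HCT116 cells signals p53 pathway activation. After 16 h chemical exposure at 37C, cells load CCF4-AM substrate for 2 h at room temperature; activity is the cleaved/uncleaved emission ratio relative to DMSO.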
# [18] = biological target: Cellular tumor antigen p53 (Homo sapiens) (UniProt P04637); experiment: TOX21_p53_BLA_p3_ratio: Tox21 HCT-116 p53 Agonism Beta-lactamase Assay, Ratio, Phase 3 (AID 2283596; active = hit-call score of the fitted dose curve at least 0.9, where 1 is the maximum)
# Summary of the method: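 HCT116 p53-bla cells (4000/well) given compound in DMSO (217-fold dilution) after 5 h, incubated 16 h at 37C. CCF4-AM substrate 2 h at room temperature; 460/530 nm emission ratio, gain fitted against DMSO.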
# [19] = LTEA_HepaRG_LDH_cytotoxicity: Cytotoxicity Assessment in the Life Technologies and Expression Analysis (LTEA) Assay (AID 2283563; active = hit-call score of the fitted dose curve at least 0.9, where 1 is the maximum)
# Summary of the method: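 Human HepaRG hepatic cells are treated with test chemicals for 48 h at up to 100 uM in 0.5% DMSO. Cytotoxicity is scored from medium LDH against the vehicle control.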
# Sequence of Signal transducer and activator of transcription 3 (Homo sapiens) (P40763 whole entry, looked up): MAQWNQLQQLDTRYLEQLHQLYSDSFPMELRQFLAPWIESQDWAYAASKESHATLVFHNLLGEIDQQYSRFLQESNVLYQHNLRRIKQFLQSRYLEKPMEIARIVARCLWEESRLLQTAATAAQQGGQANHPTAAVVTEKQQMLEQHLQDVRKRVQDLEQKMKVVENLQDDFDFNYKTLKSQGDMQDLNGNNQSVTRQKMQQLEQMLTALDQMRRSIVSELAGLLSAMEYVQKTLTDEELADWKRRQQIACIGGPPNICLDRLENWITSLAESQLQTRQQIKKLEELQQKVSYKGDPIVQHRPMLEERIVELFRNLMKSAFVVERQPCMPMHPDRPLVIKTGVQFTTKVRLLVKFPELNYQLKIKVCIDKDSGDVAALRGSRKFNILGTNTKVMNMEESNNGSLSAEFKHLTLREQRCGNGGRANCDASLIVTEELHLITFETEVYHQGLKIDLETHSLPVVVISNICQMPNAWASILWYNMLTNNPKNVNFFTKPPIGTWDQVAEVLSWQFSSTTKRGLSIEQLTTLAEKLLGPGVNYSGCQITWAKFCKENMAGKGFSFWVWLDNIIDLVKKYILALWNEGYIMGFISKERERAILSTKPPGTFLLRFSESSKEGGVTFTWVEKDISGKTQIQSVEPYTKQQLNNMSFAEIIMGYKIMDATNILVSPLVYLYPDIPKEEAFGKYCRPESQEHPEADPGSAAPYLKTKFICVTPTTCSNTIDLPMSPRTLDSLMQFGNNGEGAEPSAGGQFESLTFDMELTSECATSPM
# Sequence of Cellular tumor antigen p53 (Homo sapiens) (P04637 whole entry, looked up): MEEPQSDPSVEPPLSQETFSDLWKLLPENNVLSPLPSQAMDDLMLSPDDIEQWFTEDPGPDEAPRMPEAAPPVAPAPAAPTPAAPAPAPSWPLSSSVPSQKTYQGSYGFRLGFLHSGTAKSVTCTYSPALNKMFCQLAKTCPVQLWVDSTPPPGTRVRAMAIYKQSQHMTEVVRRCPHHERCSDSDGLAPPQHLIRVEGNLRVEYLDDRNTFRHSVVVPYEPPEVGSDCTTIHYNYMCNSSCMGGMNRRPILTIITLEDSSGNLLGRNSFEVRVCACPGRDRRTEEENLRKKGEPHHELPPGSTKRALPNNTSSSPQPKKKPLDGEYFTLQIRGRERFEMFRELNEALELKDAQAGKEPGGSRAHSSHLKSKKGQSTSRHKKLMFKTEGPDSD
# Sequence of Nuclear factor erythroid 2-related factor 2 (Homo sapiens) (Q16236 whole entry, looked up): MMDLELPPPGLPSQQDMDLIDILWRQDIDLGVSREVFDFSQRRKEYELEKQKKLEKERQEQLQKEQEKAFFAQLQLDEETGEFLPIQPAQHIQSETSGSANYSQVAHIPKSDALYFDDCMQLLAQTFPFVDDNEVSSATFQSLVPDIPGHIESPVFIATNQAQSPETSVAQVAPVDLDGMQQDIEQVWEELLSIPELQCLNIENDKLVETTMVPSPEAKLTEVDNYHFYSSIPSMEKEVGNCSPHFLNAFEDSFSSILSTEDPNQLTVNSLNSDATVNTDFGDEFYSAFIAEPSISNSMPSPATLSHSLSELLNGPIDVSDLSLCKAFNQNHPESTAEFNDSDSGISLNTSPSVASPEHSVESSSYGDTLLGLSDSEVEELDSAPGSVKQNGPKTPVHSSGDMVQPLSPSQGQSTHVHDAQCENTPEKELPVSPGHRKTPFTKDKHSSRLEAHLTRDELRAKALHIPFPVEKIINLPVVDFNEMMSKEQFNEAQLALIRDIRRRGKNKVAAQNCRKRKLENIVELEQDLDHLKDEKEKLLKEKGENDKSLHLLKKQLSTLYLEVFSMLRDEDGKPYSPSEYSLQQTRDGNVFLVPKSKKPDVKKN
compound,measurement,setting,value
CCNc1nc(Cl)nc(NC(C)(C)C#N)n1,outcome,[1],inactive
same,outcome,[2],inactive
same,outcome,[3],inactive
same,outcome,[4],inactive
same,outcome,[5],inactive
same,outcome,[6],inactive
same,outcome,[7],inactive
same,outcome,"TIMP1, TIMP1 (gene 7076)",inactive
same,outcome,[8],inactive
same,outcome,[9],inactive
same,outcome,[10],inactive
same,AC50,[11],3.53 µM (active)
same,outcome,[12],inactive
same,outcome,[13],inactive
same,outcome,[14],inactive
same,outcome,[15],inactive
CCOP(=S)(OCC)Oc1ccc2c(C)c(Cl)c(=O)oc2c1,AC50,[1],22.2 µM (active)
same,outcome,[2],inactive
same,outcome,[3],inactive
same,outcome,[4],inactive
same,outcome,[5],inactive
same,outcome,[6],inactive
same,outcome,"TIMP1, TIMP1 (gene 7076)",inactive
same,outcome,[8],inactive
same,AC50,[9],14.8 µM (active)
same,outcome,[10],inactive
same,AC50,[11],3.4 µM (active)
same,outcome,[12],inactive
same,outcome,[16],inactive
same,outcome,[14],inactive
same,outcome,[17],inactive
same,outcome,[15],inactive
same,outcome,[18],inactive
CC(=NC#N)N(C)Cc1ccc(Cl)nc1,outcome,[1],inactive
same,outcome,[2],inactive
same,outcome,[3],inactive
same,outcome,[4],inactive
same,outcome,[5],inactive
same,outcome,[6],inactive
same,outcome,"TIMP1, TIMP1 (gene 7076)",inactive
same,outcome,[8],inactive
same,outcome,[9],inactive
same,outcome,[10],inactive
same,AC50,[11],50 µM (active)
same,outcome,[12],inactive
same,outcome,[13],inactive
same,outcome,[14],inactive
same,outcome,[17],inactive
same,outcome,[15],inactive
same,outcome,[18],inactive
CCc1cccc(CC)c1N(COC)C(=O)CCl,outcome,[1],inactive
same,outcome,[2],inactive
same,outcome,[3],inactive
same,outcome,[4],inactive
same,outcome,[5],inactive
same,outcome,[6],inactive
same,outcome,[7],inactive
same,outcome,"TIMP1, TIMP1 (gene 7076)",inactive
same,outcome,[8],inactive
same,outcome,[9],inactive
same,AC50,[11],66.5 µM (active)
same,outcome,[12],inactive
same,outcome,[19],inactive
O=c1ccc(=O)[nH][nH]1,outcome,[1],inactive
same,outcome,[2],inactive
same,outcome,[3],inactive
same,outcome,[4],inactive
same,outcome,[5],inactive
same,outcome,[6],inactive
same,outcome,"TIMP1, TIMP1 (gene 7076)",inactive
same,outcome,[8],inactive
same,outcome,[9],inactive
same,outcome,[10],inactive
same,outcome,[11],inactive
same,outcome,[12],inactive
same,outcome,[14],inactive
same,outcome,[17],inactive
same,outcome,[15],inactive
same,outcome,[18],inactive
COc1cc(OC)nc(Sc2cccc(Cl)c2C(=O)O)n1,outcome,[1],inactive
same,outcome,[3],inactive
same,outcome,[4],inactive
same,outcome,[5],inactive
same,outcome,[6],inactive
same,outcome,[7],inactive
same,outcome,"TIMP1, TIMP1 (gene 7076)",inactive
same,outcome,[8],inactive
same,outcome,[9],inactive
same,outcome,[10],inactive
same,outcome,[11],inactive
same,outcome,[12],inactive
same,outcome,[13],inactive
same,outcome,[14],inactive
same,outcome,[17],inactive
same,outcome,[15],inactive
same,outcome,[18],inactive
CON=C(C(=O)OC)c1ccccc1CON=C(C)c1cccc(C(F)(F)F)c1,outcome,[1],inactive
same,outcome,[2],inactive
same,outcome,[3],inactive
same,outcome,[4],inactive
same,outcome,[5],inactive
same,outcome,[6],inactive
same,outcome,[7],inactive
same,outcome,"TIMP1, TIMP1 (gene 7076)",inactive
same,outcome,[8],inactive
same,AC50,[9],50 µM (active)
same,outcome,[10],inactive
same,AC50,[11],6.06 µM (active)
same,outcome,[12],inactive
same,outcome,[19],inactive
same,outcome,[14],inactive
same,AC50,[17],1.25 µM (active)
same,outcome,[15],inactive
same,AC50,[18],3.12 µM (active)
